From PubChem
Hits are enriched below; roughly 1.8% of the tested compounds scored in any of these assays.
RPL19A TOR yeast: modulators of TOR pathway RPL19A-GFP in S. cerevisiae; 0.3% of 330,000 active; S. cerevisiae RPL19A-GFP strain, flow cytometry, 3 h; stronger effect = lower value; AID 2025; percent response vs DMSO, % at 10 µM;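 active = percent response vs DMSO below 50%; inconclusive = fewer than 70 events counted for the yeast strain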;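 also: median channel GFP fluorescence of the barcoded RPL19A-GFP strain; lower means less RPL19A-GFP as with rapamycin TOR inhibition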
LAP4 TOR yeast: yeast TOR pathway LAP4-GFP modulation; S. cerevisiae LAP4-GFP multiplex, flow cytometry GFP, 3 h; median GFP as percent of DMSO wells; GFP response vs DMSO, % at 10 µM; 0.34% of 320,000 active;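 active = GFP response vs DMSO above a set limit, about the screen mean plus 3 SD, cut at about 150% in these data; inconclusive = under 70 cell events counted for the yeast strain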
MEP2-GFP yeast: alters MEP2-GFP fluorescence in TOR pathway yeast screen. GFP response vs DMSO, % at 10 µM. S. cerevisiae MEP2-GFP strain, flow cytometry GFP, 3 h; 100% = DMSO control level. 0.51% of 330,000 active;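 active = GFP response versus DMSO above a set limit, roughly screen mean plus 3 SD, cut at about 180% in these data; inconclusive = fewer than 70 cells counted for a yeast strain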;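 also: median GFP fluorescence of the barcode-gated MEP2-GFP cells per well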
CIT2-GFP yeast: yeast TOR pathway CIT2-GFP modulation; GFP response vs DMSO, % at 10 µM; 0.065% of 320,000 active; AID 2029; S. cerevisiae CIT2-GFP strain, flow cytometry, 3 h; 100 means same as DMSO wells;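 active = GFP response relative to DMSO above a set limit, near the screen mean plus 3 SD, cut at about 150% in these data; inconclusive = Fewer than 70 cells measured for a yeast strain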;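 also: ratio of well median GFP fluorescence to mean of DMSO wells on the plate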
AGP1 TOR yeast: modulators of TOR pathway AGP1-GFP in S. cerevisiae. S. cerevisiae AGP1-GFP multiplex flow cytometry, 3 h; GFP as percent of DMSO wells. GFP response vs DMSO, % at 10 µM. 0.02% of 320,000 active;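 active = GFP response relative to DMSO above a set limit, near screen average plus 3 SD, cut at about 150% in these data; inconclusive = fewer than 70 cells counted for the yeast strain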;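 also: median GFP channel fluorescence of the gated AGP1 strain per well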
Myeloid diff 2: compounds promoting myeloid differentiation; calls only at 10 µM; ER-HoxA9 myeloid progenitors, lysozyme-GFP differentiation, flow cytometry; 1% of 360,000 active;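 active = normalized GFP-positive differentiation at or above the plate's own cutoff, the solvent-only control mean plus 3 SD; inconclusive = no clear call, values can overlap the other calls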;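 also: cells exposed to compound for four days before flow analysis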
LAP4-GFP pick2: reconfirmed LAP4-GFP TOR pathway modulator in yeast; GFP response vs DMSO, % at 10 µM; S. cerevisiae LAP4-GFP strain, flow cytometry GFP, 3 h; shares compounds with LAP4 TOR yeast; AID 2621; 20% of 590 active;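 active = GFP signal as percent of the solvent control above about 150%, meaning raised reporter expression, limit read from the data; inconclusive = fewer than 70 cells counted in the well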
MEP2 cherry2: yeast MEP2-GFP modulation, second cherry pick; shares compounds with LAP4 TOR yeast; S. cerevisiae MEP2-GFP strain, flow cytometry GFP, 3 h; GFP response vs DMSO, % at 10 µM; 10% of 590 active; AID 2622;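 active = GFP signal above 150% of the solvent control wells, that is a rise of more than half; inconclusive = fewer than 70 yeast cells counted in the well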;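 also: median channel GFP fluorescence of all gated yeast cells per well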
RPL19A-GFP pick2: yeast RPL19A-GFP TOR reporter modulation, second cherry pick. GFP response vs DMSO, % at 10 µM. shares compounds with LAP4 TOR yeast. S. cerevisiae RPL19A-GFP strain, flow cytometry GFP, 3 h; stronger effect = lower value; 100% means same as DMSO wells. 3% of 590 active. AID 2623;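 active = under 65% GFP response relative to DMSO; inconclusive = yeast strain with under 70 measured events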;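 also: median GFP channel fluorescence per well over the all cells gate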
CIT2-GFP pick2: reconfirmed modulator of CIT2-GFP TOR reporter in yeast; GFP response vs DMSO, % at 10 µM; S. cerevisiae CIT2-GFP strain, flow cytometry GFP, 3 h; DMSO control wells read 100%; AID 2624; 8% of 590 active; shares compounds with LAP4 TOR yeast;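 active = GFP response vs DMSO above about 150%, limit read from the data; inconclusive = fewer than 70 events counted for a yeast strain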;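 also: median green fluorescence per well over all gated yeast cells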
AGP1 GFP CP2: yeast AGP1-GFP TOR reporter modulation, second cherry pick | percent response vs DMSO, % at 10 µM | S. cerevisiae AGP1-GFP strain, flow cytometry GFP, 3 h | shares compounds with LAP4 TOR yeast | 590 tested, under 10 active;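 active = over 150 percent of DMSO response; inconclusive = yeast strain measured with under 70 events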;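 also: median GFP channel fluorescence over all cells without mother daughter split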
Yeast autofluor: compound is autofluorescent in yeast s288c cells. S. cerevisiae s288c, 520 nm autofluorescence, flow cytometry, 3 h; stronger effect = higher value; zero means same as solvent-only cells. AID 2757. shares compounds with LAP4 TOR yeast. 610 tested, under 10 active. fluorescence change (kMESF span) at 33 µM;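 active = fluorescence span over the dose series, or activity score, above about 33, limit read from the data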
s288c autofl DR: TOR screen hit shows autofluorescence in yeast s288c; shares compounds with LAP4 TOR yeast; fluorescence change (span) at 33 µM; 110 tested, under 10 active; S. cerevisiae s288c parental, compound autofluorescence, flow cytometry, 3 h;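 active = fluorescence change span, or the activity score built from it, above 25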
TORC1 bypass gr: compounds blocking wildtype yeast growth but not TORC1 bypass cells. growth rating (0-3) at 30 µM. S. cerevisiae BY4741 spot growth rating, 48-72 h; stronger effect = lower value. AID 504456. 120 tested, under 10 active. shares compounds with LAP4 TOR yeast;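 active = growth rating at most 1 for wild type yeast while the TORC1 bypass strain still grows fully, rated 3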
A number is an active result.

`Cc1c(C(=O)Nc2nc(-c3ccccn3)cs2)oc2ccccc12` gave RPL19A TOR yeast inactive, LAP4 TOR yeast 219.9, MEP2-GFP yeast inactive, CIT2-GFP yeast inactive, AGP1 TOR yeast inactive, Myeloid diff 2 inactive, LAP4-GFP pick2 187.4, MEP2 cherry2 inactive, RPL19A-GFP pick2 inactive, CIT2-GFP pick2 inactive, AGP1 GFP CP2 inactive, Yeast autofluor inactive, s288c autofl DR inactive and TORC1 bypass gr inactive.
Screening C[C@@H]1CN([C@H](C)CO)C(=O)CCCn2nncc2CO[C@@H]1CN(C)S(=O)(=O)c1ccc2ccccc2c1 returned Myeloid diff 2 inactive.
`CCCCN1C(=O)c2ccc(C(=O)Nc3cccc(C)c3C)cc2C1=O` gave RPL19A TOR yeast inactive, LAP4 TOR yeast inactive, MEP2-GFP yeast inactive, CIT2-GFP yeast inactive, AGP1 TOR yeast inactive and Myeloid diff 2 inactive.
Screening Cc1ccc(N=Nc2ccc(O)c3ncccc23)cc1 returned RPL19A TOR yeast inactive, LAP4 TOR yeast 157, MEP2-GFP yeast inactive, CIT2-GFP yeast inactive, AGP1 TOR yeast inactive, Myeloid diff 2 inconclusive, LAP4-GFP pick2 188, MEP2 cherry2 inactive, RPL19A-GFP pick2 inactive, CIT2-GFP pick2 150, AGP1 GFP CP2 inactive and Yeast autofluor inactive.
`FC(F)(F)c1ccc(NCCc2ccccc2)nc1` gave RPL19A TOR yeast inactive, LAP4 TOR yeast inactive, MEP2-GFP yeast inactive, CIT2-GFP yeast inactive, AGP1 TOR yeast inactive and Myeloid diff 2 inactive.
`COc1cc(/C=C2\C(=O)ON=C2c2ccccc2)cc(Br)c1O` gave RPL19A TOR yeast inactive, LAP4 TOR yeast 157, MEP2-GFP yeast inactive, CIT2-GFP yeast inactive, AGP1 TOR yeast inactive, Myeloid diff 2 inactive and Yeast autofluor inactive.
COc1cc(/C=C2\SC(=S)N(NC(=O)c3ccncc3)C2=O)ccc1O was read as RPL19A TOR yeast inactive, LAP4 TOR yeast inactive, MEP2-GFP yeast inactive, CIT2-GFP yeast inactive, AGP1 TOR yeast inactive and Myeloid diff 2 inactive.
N#Cc1ccc(OCC(=O)NNC(=S)NC(=O)C2CC2)cc1 was read as RPL19A TOR yeast inactive, LAP4 TOR yeast inactive, MEP2-GFP yeast inactive, CIT2-GFP yeast inactive, AGP1 TOR yeast inactive and Myeloid diff 2 inactive.
CCc1sc(C(=O)Nc2nc(-c3ccccn3)cs2)cc1C was read as RPL19A TOR yeast inactive, LAP4 TOR yeast 191.1, MEP2-GFP yeast inactive, CIT2-GFP yeast inactive, AGP1 TOR yeast inactive, Myeloid diff 2 inactive, LAP4-GFP pick2 212.4, MEP2 cherry2 155.5, RPL19A-GFP pick2 inactive, CIT2-GFP pick2 inactive, AGP1 GFP CP2 inactive and Yeast autofluor inactive.
Screening O=C(c1ccco1)N1CCN(C(=O)C2(S(=O)(=O)c3ccc(Cl)cc3)CC2)CC1 returned RPL19A TOR yeast inactive, LAP4 TOR yeast inactive, MEP2-GFP yeast inactive, CIT2-GFP yeast inactive, AGP1 TOR yeast inactive and Myeloid diff 2 inactive.
COc1ccc(Cl)cc1NC(=O)CCN1C(=O)C2C3CCC(C3)C2C1=O (stereo unspecified) was read as RPL19A TOR yeast inactive, LAP4 TOR yeast inactive, MEP2-GFP yeast inactive, CIT2-GFP yeast inactive, AGP1 TOR yeast inactive and Myeloid diff 2 inactive.
COc1ccccc1OCCCc1c(C)n[nH]c1C was read as RPL19A TOR yeast inactive, LAP4 TOR yeast 190, MEP2-GFP yeast inactive, CIT2-GFP yeast inactive, AGP1 TOR yeast inactive, Myeloid diff 2 inactive and Yeast autofluor inactive.
CCOC(=O)N1CCN(C(=O)C2CCC(=O)N(Cc3ccccc3OC)C2)CC1 (stereo unspecified) was read as Myeloid diff 2 inactive.
`COc1ccccc1N=Nc1ccc(O)c2ncccc12` gave RPL19A TOR yeast inactive, LAP4 TOR yeast 249, MEP2-GFP yeast inactive, CIT2-GFP yeast inactive, AGP1 TOR yeast inactive, Myeloid diff 2 inactive and Yeast autofluor inactive.
`Cc1ccccc1OCC(=O)Nc1ccccc1CO` gave RPL19A TOR yeast inactive, LAP4 TOR yeast inactive, MEP2-GFP yeast inactive, CIT2-GFP yeast inactive, AGP1 TOR yeast inactive and Myeloid diff 2 inactive.
`O=C(Oc1c(Cl)cc(Cl)c2cccnc12)c1cccs1` gave RPL19A TOR yeast inactive, LAP4 TOR yeast 221.8, MEP2-GFP yeast inactive, CIT2-GFP yeast inactive, AGP1 TOR yeast inactive, Myeloid diff 2 inactive, LAP4-GFP pick2 201.4, MEP2 cherry2 inactive, RPL19A-GFP pick2 inactive, CIT2-GFP pick2 inactive, AGP1 GFP CP2 inactive and Yeast autofluor inactive.
O=C1ON=C(c2ccccc2)/C1=C\c1ccco1 was read as RPL19A TOR yeast inactive, LAP4 TOR yeast 219, MEP2-GFP yeast inactive, CIT2-GFP yeast inactive, AGP1 TOR yeast inactive, Myeloid diff 2 inactive, Yeast autofluor inactive, s288c autofl DR inactive and TORC1 bypass gr inactive.
Screening O=S1(=O)C=C(SCCN2CCCCC2)c2ccccc21 returned RPL19A TOR yeast inactive, LAP4 TOR yeast inactive, MEP2-GFP yeast inactive, CIT2-GFP yeast inactive, AGP1 TOR yeast inactive and Myeloid diff 2 inactive.
`Cc1ccc(NC(=O)c2nc(S(=O)(=O)Cc3ccccc3)ncc2Cl)cc1` gave RPL19A TOR yeast inactive, LAP4 TOR yeast 151.9, MEP2-GFP yeast inactive, CIT2-GFP yeast inactive, AGP1 TOR yeast inactive, Myeloid diff 2 inconclusive and Yeast autofluor inactive.
`Cc1cccc(C)c1-n1nnnc1C(c1ccnc2ccccc12)N(CCC#N)Cc1ccccc1` (stereo unspecified) gave Myeloid diff 2 inactive.
